Data reported in PMC4336329 (PLoS ONE, 2015).
In all, about 310,000 compounds went through this assay and about 14,000 (4.5%) showed an effect of 50% or more. The effect is printed as a negative number. Only a selection was taken, and strong results are over-represented in it overall.

Target: human ether-à-go-go-related gene (hERG) potassium channel (human, UniProt Q12809)
Experiment: primary screen, population patch clamp on CHO cells stably expressing hERG; higher = less effect of the substance
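Also: peak tail current of the secondary pulse compared with the same well before compound.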

human ether-à-go-go-related gene (hERG) potassium channel, sequence (Q12809 whole entry, looked up): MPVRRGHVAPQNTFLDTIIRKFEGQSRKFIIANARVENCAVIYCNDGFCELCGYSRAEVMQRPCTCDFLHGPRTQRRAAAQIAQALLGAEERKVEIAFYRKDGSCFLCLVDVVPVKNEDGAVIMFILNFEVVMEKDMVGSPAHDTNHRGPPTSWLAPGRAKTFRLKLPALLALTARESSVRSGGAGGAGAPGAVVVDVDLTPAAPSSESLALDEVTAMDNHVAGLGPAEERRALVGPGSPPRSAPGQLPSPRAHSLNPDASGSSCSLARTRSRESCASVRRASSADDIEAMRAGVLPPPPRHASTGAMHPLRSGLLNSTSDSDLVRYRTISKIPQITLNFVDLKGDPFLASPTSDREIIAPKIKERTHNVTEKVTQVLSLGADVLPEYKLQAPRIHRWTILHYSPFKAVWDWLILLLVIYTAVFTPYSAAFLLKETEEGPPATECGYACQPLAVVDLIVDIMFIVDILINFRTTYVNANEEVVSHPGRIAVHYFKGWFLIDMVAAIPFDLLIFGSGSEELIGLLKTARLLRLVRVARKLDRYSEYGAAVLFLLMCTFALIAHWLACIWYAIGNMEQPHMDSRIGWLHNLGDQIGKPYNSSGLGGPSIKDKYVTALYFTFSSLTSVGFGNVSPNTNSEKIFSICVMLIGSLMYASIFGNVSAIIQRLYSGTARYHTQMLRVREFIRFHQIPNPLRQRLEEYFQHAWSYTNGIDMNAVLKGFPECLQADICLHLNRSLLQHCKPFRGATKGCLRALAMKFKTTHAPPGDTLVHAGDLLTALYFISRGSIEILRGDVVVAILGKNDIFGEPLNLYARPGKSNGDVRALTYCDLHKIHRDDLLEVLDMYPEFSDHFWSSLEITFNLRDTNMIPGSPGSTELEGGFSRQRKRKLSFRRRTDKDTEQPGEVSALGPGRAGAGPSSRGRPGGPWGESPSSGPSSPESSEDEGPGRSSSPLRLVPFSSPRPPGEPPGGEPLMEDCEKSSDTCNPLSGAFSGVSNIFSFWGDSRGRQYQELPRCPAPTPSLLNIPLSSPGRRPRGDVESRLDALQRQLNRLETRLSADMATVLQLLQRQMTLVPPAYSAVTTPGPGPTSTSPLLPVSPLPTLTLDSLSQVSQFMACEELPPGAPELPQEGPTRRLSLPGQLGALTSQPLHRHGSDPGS

Row | SMILES | hERG current change (%, negative = inhibition) at 10uM [%]
1 | CC(C(=O)OCC(=O)Nc1cccc(S(=O)(=O)N2CCOCC2)c1)N1C(=O)c2ccccc2C1=O (stereo not shown) | -58
2 | COc1ccc(N2C(=NC(=O)c3ccccc3)SC3CS(=O)(=O)CC32)cc1 (stereo not shown) | 5.27
3 | COc1ccc(CCNC(=O)Cn2nnc(-c3ccccc3F)n2)cc1OC | 1.44
4 | CCC1(C)Cc2c(sc3nc(SC)n(Cc4ccccc4)c(=O)c23)CO1 (stereo not shown) | 6.63
5 | O=C(N/N=C/c1ccc(O)cc1)NC12CC3CC(CC(C3)C1)C2 | -55.7
6 | O=[N+]([O-])c1ccccc1CN1CC=C(c2ccc(F)cc2)CC1 | -12.8
7 | C=CCC(O)(CCN1CCCCC1)c1ccccc1.Cl (stereo not shown) | -10.8
8 | CCCN1CCC(=O)N(CCOc2ccccc2)CC1 | -6.3
9 | COc1ccc(C(=O)NC2CC2)cc1OC1CCN(Cc2ccccc2O)CC1 | -102
10 | COc1cccc(C(=O)NCCNC(=O)c2cnccn2)c1 | 19.5
11 | COc1ccc(CCn2c(=N)c(C(=O)NCC3CCCO3)cc3c(=O)n4ccccc4nc32)cc1 (stereo not shown) | -77.9
12 | CC(C)(C)C(=O)Nc1ccc(S(=O)(=O)c2ccc(NC(=O)C(C)(C)C)cc2)cc1 | 18.6
13 | CCN1CCN(c2ccc(S(=O)(=O)N3CCCCC3)cc2NC(=O)C(C)Oc2ccc(F)cc2)CC1 (stereo not shown) | -72.7
14 | Cc1ccc(CN2C3CCCC2CC(NC(=O)c2ccc(C)cc2)C3)cc1 (stereo not shown) | -77.7
15 | Nc1ccc(-c2nnc(-c3ccc(-c4ccccc4)cc3)o2)cc1 | 4.31
16 | CCCCc1c(O)nc2sccn2c1=O | -2
17 | CC(C)CCCN1CCN=C1N(C)C | 8.91
18 | CCOC(=O)CNC(c1ccccc1)c1cc(Br)ccc1NC(=O)CCN1CCOCC1 (stereo not shown) | -68
19 | COc1ccc(C(=O)CSc2ccc3nnc(-c4cccnc4)n3n2)cc1 | -70.3
20 | Cc1ccc2nc(C)c3c(c2c1)SCC3 | -27.4
21 | C=CCN=C1CC(C)(C)CC(=O)/C1=C(\O)CCCN1C(=O)c2ccccc2C1=O | -23.5
22 | COCCn1c(-c2ccc(OC(F)(F)C(F)C(F)(F)F)cc2)nc2c1c(=O)[nH]c(=O)n2CC(C)C (stereo not shown) | -19.5
23 | O=C(NCc1ccc2c(c1)OCO2)Nc1ccc(Cl)cc1 | 5.12

Row | SMILES | hERG current change (%, negative = inhibition) at 10uM [%]
24 | CC(=O)c1ccc(S(=O)(=O)N2CCN(C(=O)CSc3ccc(F)cc3)CC2)cc1 | 11.7
25 | COc1cc(C(=O)NC2CCN(Cc3ccccc3)CC2)cc(Cl)c1OC | -44.3
26 | CCc1cc2c(SCC(=O)NCC3CCCO3)ncnc2s1 (stereo not shown) | -1.05
27 | CC(C)OC(=O)CSc1nnc(CNc2ccc(Cl)cc2)n1Cc1ccccc1 | -33
28 | CN1CCN(C(=O)CCN2C(=O)/C(=C/c3ccccc3Cl)SC2=S)CC1 | 9.65
29 | CC(=O)c1ccc(OCc2cc(=O)n3ccsc3n2)cc1 | -1.4
30 | O=C(CSc1nc(=O)n(CCN2CCOCC2)c2c1CCCC2)Nc1ccc([N+](=O)[O-])cc1 | -67.6
31 | CCn1c(COc2cc(C)ccc2C(C)C)nnc1SCC(=O)Nc1nccs1 | 5.52
32 | CCOc1ccc(NC(=O)CCN2CCN(c3ccccc3OC)CC2)cc1 | -33.8
33 | CCN1CCN(C(=O)C2CCN(C(=O)c3cc4sccc4n3CC)CC2)CC1 | -2.39
34 | CCN(CC(=O)NC(C)(C)C)C(=O)c1ccc(Br)cc1 | 2.64
35 | CCCCn1cnc2cc(NCc3cccc(OC)c3O)ccc21 | -51.2
36 | CCCC1(c2ccccc2)NC(=O)N(CC(=O)Nc2cc(S(=O)(=O)N3CCOCC3)ccc2Cl)C1=O (stereo not shown) | -22.6
37 | CC(NCc1cc(Br)ccc1OCC(N)=O)C12CC3CC(CC(C3)C1)C2.Cl (stereo not shown) | -55.8
38 | Clc1ccc(Cc2ccccc2)nn1 | 4.59
39 | CC(C)c1ccc(O)c(NC(=O)c2cccnc2)c1 | 6.07
40 | COC(=O)CSc1nc(C2CC2)nc2ccccc12 | -11.5
41 | CCOC(=O)C1=C(C)OC(N)=C(C#N)C1c1cc2ccccc2nc1N1CCCCC1 (stereo not shown) | 6.3
42 | O=C(C1CCCN(S(=O)(=O)c2ccccc2)C1)N1CCCCC1 (stereo not shown) | 7.94
43 | O=P1(Nc2cccnc2)COc2ccccc2OC1 | 30.6
44 | CC(C)C(=O)c1cn(Cc2ccc(C#N)cc2)c2ccccc12 | -75.6
45 | CCc1ccccc1N1CN(Cc2cccnc2)CNC1=S | 3.35
46 | C[n+]1cccc(C2C(C#N)=C(N)Oc3c2ccc2ccccc32)c1.[I-] (stereo not shown) | 13.7
